# Test results from PubChem BioAssay (NCATS).
# Results filed as inconclusive are left out. A call without a number means that no potency is given here. A number with no mark means an inactive call. The source made the active and inactive calls. Calls come from the whole dose curve; as a rule, active = well fitted curve in the direction sought with a large enough effect; inconclusive = small, poorly fitted or top-dose-only effect, or another doubt; inactive = no such curve, though single readings can be large; an effect the other way counts as inactive or inconclusive.
# What was measured:
# [1] = test system: MKL-1; assay: qHTS assay to identify novel small-molecules to repurpose for Merkel cell carcinoma treatment (AID 1296009); settings: MCC and control cell lines, CellTiter-Glo viability, 72 h; series mostly up to 46 µM; note: nearly all actives have a fitted effect of over 60% in size
# How it was run: (§1)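 Cells exposed to NPC (8-point) and MIPE (11-point) compound dilutions for 72 hr at 37 degree celsius; viability read by CellTiter-Glo luminescence, normalized to no-cell and DMSO in-plate controls.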
# [2] = test system: MKL-2; assay: as above; settings: MCC and control cell lines, CellTiter-Glo viability, 72 h; series mostly up to 46 µM
# How it was run: as §1
# [3] = test system: UISO; assay: as above; settings: MCC and control cell lines, CellTiter-Glo viability, 72 h; series mostly up to 46 µM
# How it was run: as §1
# [4] = test system: WaGa; assay: as above; settings: MCC and control cell lines, CellTiter-Glo viability, 72 h; series mostly up to 46 µM
# How it was run: as §1
# [5] = test system: OV90; assay: Primary qHTS to identify gynecologic anti-cancer compounds using libraries of approved drugs and bioactive compounds (AID 1345084); settings: Gynecologic cancer cell panel viability, ATPlite luminescence, 48 h; series mostly up to 57.5 µM; note: nearly all actives have a fitted effect of over 55% in size
# How it was run: (§2)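 Luminescence from the ATPlite ATP-monitoring reagent indicates viable cell number; lower signal means cytotoxicity. Cells received compound 16 h after seeding and were exposed for 48 h across five concentrations.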
# [6] = test system: SKOV3; assay: as above; settings: Gynecologic cancer cell panel viability, ATPlite luminescence, 48 h; series mostly up to 57.5 µM
# How it was run: as §2
# [7] = test system: Es-2; assay: as above; settings: Gynecologic cancer cell panel viability, ATPlite luminescence, 48 h; series mostly up to 57.5 µM
# How it was run: as §2
# [8] = test system: HeLa; assay: as above; settings: Gynecologic cancer cell panel viability, ATPlite luminescence, 48 h; series mostly up to 57.5 µM
# How it was run: as §2
# [9] = test system: JEG-3; assay: as above; settings: Gynecologic cancer cell panel viability, ATPlite luminescence, 48 h; series mostly up to 57.5 µM
# How it was run: as §2
# [10] = test system: Tov-21-G; assay: as above; settings: Gynecologic cancer cell panel viability, ATPlite luminescence, 48 h; series mostly up to 57.5 µM
# How it was run: as §2
# [11] = test system: C33A; assay: as above; settings: Gynecologic cancer cell panel viability, ATPlite luminescence, 48 h; series mostly up to 57.5 µM
# How it was run: as §2
# [12] = test system: CAOV3; assay: as above; settings: Gynecologic cancer cell panel viability, ATPlite luminescence, 48 h; series mostly up to 57.5 µM
# How it was run: as §2
# [13] = test system: PA-1; assay: as above; settings: Gynecologic cancer cell panel viability, ATPlite luminescence, 48 h; series mostly up to 57.5 µM
# How it was run: as §2
# [14] = test system: Hek293T; assay: as above; settings: Gynecologic cancer cell panel viability, ATPlite luminescence, 48 h, control line for the selectivity index; series mostly up to 57.5 µM
# How it was run: as §2
# [15] = test system: CASKI; assay: as above; settings: Gynecologic cancer cell panel viability, ATPlite luminescence, 48 h; series mostly up to 57.5 µM
# How it was run: as §2
# Potency is the fitted concentration of half-maximal effect.
compound,measurement,setting,value
CC(C)(C)c1ccc(O)c(O)c1,Potency,[1],6.86 µM (active)
same,Potency,[2],6.11 µM (active)
same,Potency,[3],15.4 µM (active)
same,Potency,[4],10.9 µM (active)
same,Potency,[5],35.5 µM (active)
same,Potency,[6],31.6 µM (active)
Cc1cc(OCCOCC[N+](C)(C)Cc2ccccc2)ccc1C(C)(C)CC(C)(C)C,Potency,[3],4.22 µM (active)
same,Potency,[7],inactive
same,Potency,[8],inactive
same,Potency,[9],inactive
same,Potency,[10],inactive
CCCCCCCCCCCCCCCC[N+](C)(C)Cc1ccccc1,Potency,[1],5.96 µM (active)
same,Potency,[2],0.335 µM (active)
same,Potency,[3],4.22 µM (active)
same,Potency,[11],28.2 µM (active)
same,Potency,[12],20 µM (active)
same,Potency,[8],25.1 µM (active)
same,Potency,[9],inactive
same,Potency,[5],25.1 µM (active)
same,Potency,[13],15.8 µM (active)
CC(NCCC(c1ccccc1)c1ccccc1)c1ccccc1 (stereo not given),Potency,[2],11.9 µM (active)
same,Potency,[7],inactive
same,Potency,[8],inactive
same,Potency,[14],inactive
same,Potency,[9],inactive
same,Potency,[5],28.2 µM (active)
same,Potency,[10],inactive
COC(=O)C1=CO[C@@H](O)[C@@H]2C(CO)=CC[C@H]12,Potency,[11],inactive
same,Potency,[15],inactive
same,Potency,[7],inactive
same,Potency,[8],inactive
same,Potency,[14],inactive
same,Potency,[9],inactive
same,Potency,[5],inactive
same,Potency,[13],inactive
same,Potency,[6],inactive
same,Potency,[10],inactive
C[C@@H](O[C@H]1OCCN(Cc2n[nH]c(=O)[nH]2)[C@H]1c1ccc(F)cc1)c1cc(C(F)(F)F)cc(C(F)(F)F)c1,Potency,[11],inactive
same,Potency,[12],inactive
same,Potency,[15],inactive
same,Potency,[7],inactive
same,Potency,[14],inactive
same,Potency,[9],inactive
same,Potency,[5],inactive
same,Potency,[13],inactive
same,Potency,[10],inactive
O=C1NC(c2cccc([N+](=O)[O-])c2)=CCN1c1ccccc1O,Potency,[11],inactive
same,Potency,[12],inactive
same,Potency,[7],inactive
same,Potency,[8],inactive
same,Potency,[5],inactive
same,Potency,[13],inactive
same,Potency,[10],inactive
O=C1[C@@H]2[C@H]3CC[C@H](C3)[C@@H]2C(=O)N1CCCCN1CCN(c2ncccn2)CC1,Potency,[11],inactive
same,Potency,[12],inactive
same,Potency,[15],inactive
same,Potency,[7],inactive
same,Potency,[8],inactive
same,Potency,[14],inactive
same,Potency,[9],inactive
same,Potency,[5],inactive
same,Potency,[13],inactive
same,Potency,[6],inactive
same,Potency,[10],inactive
COc1c(N2C[C@@H]3CCCN[C@@H]3C2)c(F)cc2c(=O)c(C(=O)O)cn(C3CC3)c12,Potency,[11],inactive
same,Potency,[12],inactive
same,Potency,[15],inactive
same,Potency,[7],inactive
same,Potency,[8],inactive
same,Potency,[14],inactive
same,Potency,[9],inactive
same,Potency,[5],inactive
same,Potency,[13],inactive
same,Potency,[6],inactive
same,Potency,[10],inactive
CN1CC[C@H](c2c(O)cc(O)c3c(=O)cc(-c4ccccc4Cl)oc23)[C@H](O)C1,Potency,[3],0.473 µM (active)
same,Potency,[11],1.26 µM (active)
same,Potency,[15],0.708 µM (active)
same,Potency,[7],0.708 µM (active)
same,Potency,[8],0.794 µM (active)
same,Potency,[9],inactive
same,Potency,[13],0.447 µM (active)
O=C1CC[C@H](C(=O)N2CCCCC2)N1,Potency,[11],inactive
same,Potency,[12],inactive
same,Potency,[15],inactive
same,Potency,[7],inactive
same,Potency,[8],inactive
same,Potency,[14],inactive
same,Potency,[9],inactive
same,Potency,[5],inactive
same,Potency,[13],inactive
same,Potency,[6],inactive
same,Potency,[10],inactive
CC1CN(c2cc3c(cc2F)c(=O)c(C(=O)O)cn3-c2ccc(F)cc2F)CCN1 (stereo not given),Potency,[11],inactive
same,Potency,[12],inactive
same,Potency,[15],inactive
same,Potency,[7],inactive
same,"activity change, negative = cytotoxicity",[8],5.19% [at 6.55 µM]
same,"activity change, negative = cytotoxicity",[14],-5.43% [at 6.55 µM]
same,"activity change, negative = cytotoxicity",[9],13.6% [at 6.55 µM]
same,"activity change, negative = cytotoxicity",[5],18.6% [at 6.55 µM]
same,"activity change, negative = cytotoxicity",[13],6.96% [at 6.55 µM]
same,"activity change, negative = cytotoxicity",[6],-2.15% [at 6.55 µM]
same,"activity change, negative = cytotoxicity",[10],-0.759% [at 6.55 µM]
CCCCCCCCCCCCCCCCCCNC(=O)OC1CCN(C(=O)OC[C@H](COC(=O)N(Cc2cccc[n+]2CC)C(=O)c2ccccc2OC)OC)CC1,Potency,[1],11.9 µM (active)
same,Potency,[2],2.66 µM (active)
same,Potency,[3],6.68 µM (active)
same,Potency,[12],15.8 µM (active)
same,Potency,[15],15.8 µM (active)
same,Potency,[9],inactive
same,Potency,[5],28.2 µM (active)
same,Potency,[13],12.6 µM (active)
same,Potency,[6],20 µM (active)
same,Potency,[10],25.1 µM (active)
CCN(CC)CCOc1ccc(/C(=C(\Cl)c2ccccc2)c2ccccc2)cc1,Potency,[1],23.7 µM (active)
same,Potency,[4],26.6 µM (active)
same,Potency,[15],inactive
same,Potency,[8],inactive
same,Potency,[9],inactive
same,Potency,[5],14.1 µM (active)
CC(COc1ccccc1)NN (stereo not given),Potency,[11],inactive
same,Potency,[12],inactive
same,Potency,[15],inactive
same,Potency,[7],inactive
same,Potency,[8],inactive
same,Potency,[14],inactive
same,Potency,[9],inactive
same,Potency,[5],inactive
same,Potency,[13],inactive
same,Potency,[6],inactive
same,Potency,[10],inactive
CC(=O)Oc1ccc(C2(c3ccc(OC(C)=O)cc3)Oc3ccccc3NC2=O)cc1,Potency,[1],inactive
same,Potency,[2],inactive
same,Potency,[11],inactive
same,Potency,[13],31.6 µM (active)
same,Potency,[10],22.4 µM (active)
Cc1nn(-c2ccccc2)c(C)c1/C=N/N1CCN(Cc2ccccc2)CC1,Potency,[11],inactive
same,Potency,[12],inactive
same,Potency,[15],inactive
same,Potency,[7],inactive
same,Potency,[8],inactive
same,Potency,[14],inactive
same,Potency,[9],inactive
same,Potency,[5],inactive
same,Potency,[13],inactive
same,Potency,[6],inactive
same,Potency,[10],inactive
O=C1NC2CCCCN2C12CCN(CCCN1c3ccccc3CCc3ccc(Cl)cc31)CC2 (stereo not given),Potency,[2],21.1 µM (active)
same,Potency,[11],inactive
same,Potency,[8],inactive
same,Potency,[9],inactive
same,Potency,[10],inactive
CN(C)c1cc2c(Nc3ccc4c(cnn4Cc4ccccc4)c3)ncnc2cn1,Potency,[11],inactive
same,Potency,[12],inactive
same,Potency,[15],inactive
same,Potency,[7],inactive
same,Potency,[8],inactive
same,Potency,[14],inactive
same,Potency,[9],inactive
same,Potency,[5],inactive
same,Potency,[6],inactive
same,Potency,[10],inactive
O=C(Nc1ccc(Cl)cc1)Nc1ccc(Cl)c(C(F)(F)F)c1,Potency,[1],21.1 µM (active)
same,Potency,[2],7.5 µM (active)
same,Potency,[3],10.6 µM (active)
same,Potency,[4],26.6 µM (active)
same,Potency,[11],17.8 µM (active)
same,Potency,[7],28.2 µM (active)
same,Potency,[8],14.1 µM (active)
same,Potency,[14],14.1 µM (active)
same,Potency,[9],inactive
same,Potency,[5],25.1 µM (active)
Nc1ncnc2n[nH]c(Nc3ccc(F)cc3)c12,Potency,[13],25.1 µM (active)
O=C(Nc1ccc(Cl)cc1)Nc1ccc(Cl)c(Cl)c1,Potency,[1],18.8 µM (active)
same,Potency,[2],5.96 µM (active)
same,Potency,[3],10.6 µM (active)
same,Potency,[4],21.1 µM (active)
same,Potency,[15],inactive
same,Potency,[10],inactive
CCOC(=O)C1=C(C)NC(C)=C(C(=O)OCC)C1c1ccccc1/C=C/C(=O)OC(C)(C)C,Potency,[1],26.6 µM (active)
same,Potency,[2],21.1 µM (active)
same,Potency,[3],26.6 µM (active)
same,Potency,[4],23.7 µM (active)
same,Potency,[7],inactive
same,Potency,[8],inactive
same,Potency,[14],inactive
same,Potency,[9],inactive
same,Potency,[5],inactive
same,Potency,[13],inactive
same,Potency,[10],inactive
